Test in all cases: NCI-60 one-dose screen, 48 h (100 = growth as untreated, 0 = no growth, -100 = all killed)
Details in all cases: 10 µM unless noted

In experiment [1] the test system is SK-MEL-2 melanoma.
Experiment [2] deals with EKVX NSCLC.
The test system of experiment [3] is SN12C renal.
The subject of experiment [4] is UO-31 renal.
The test system of experiment [5] is TK-10 renal.
In experiment [6] the test system is ACHN renal.
Experiment [7] has as its system CAKI-1 renal.
Experiment [8] relates to A498 renal.
Experiment [9] has as its system CCRF-CEM leukemia.
For experiment [10], the system named is MOLT-4 leukemia.

The panel holds about 83,000 compounds, 20% with a hit somewhere; the sample as a whole holds those more often.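 The endpoint reported here, percent growth, reads 100 for growth as untreated, 0 for no net growth and -100 for all cells dead.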 A number with no mark means an inactive call. Activity calls are given as the source filed them. Rule for the calls: active = growth percent below 10; inactive = the rest.

For the compound `COc1ccc(/C=C/c2nc3ccccc3nc2Nc2cccc(C)c2)cc1`, the growth is 102% in [1]; 89% in [2]; 92.7% in [3]; 78.4% in experiment [4]; 173% in experiment [5]; 98.3% in experiment [6]. For the same compound, the growth in [7] was 72.9%; in [8], 118%; in experiment [9], 98.7%; in experiment [10], 82.7%.

Consider `CCCCn1c(O)c(N=Nc2nc(-c3cc4ccccc4oc3=O)cs2)c2cc(Br)ccc21`, for which the growth in experiment [1] is 116%; in [2], 97.1%; in experiment [3], 101%; in experiment [4] it was 85%; in experiment [5], 115%; in [6] it was 106%. The growth in experiment [7] was 102%; in experiment [8], 103%; in experiment [9], 104%; in experiment [10], 107%.

As to `COc1ccc2oc(=O)c(C3(C)NC(=O)c4c(/C=C/C(=O)OC(C)(C)C)cccc4N3)cc2c1` (stereo not given), the growth in [1] was 7.6% (active); in [2] it was 37.1%; in experiment [3], 40.6%; in [4] it was 25%; in [5], 56.7%; in experiment [6], 28.6%. The growth is 39.9% in experiment [7], 57.8% in [8], 32.1% in experiment [9] and 18.1% in [10].

As to `CSc1ccc(NC(=O)c2ccc3nnn(/C(C#N)=C/c4ccccn4)c3c2)cc1`, the growth is -96.3% (active) in experiment [1]; -99.6% (active) in [2]; -99.9% (active) in experiment [3]; -100% (active) in [4]; -98.5% (active) in experiment [5]; -100% (active) in experiment [6]. Further, the growth is -93.5% (active) in [7], 45.1% in experiment [8], 6.95% (active) in [9] and 6.04% (active) in experiment [10].

In the case of `COc1ccc(C(=O)/C=C/c2ccc(OCc3ccc(F)cc3)c(OC)c2)cc1OC`, the growth in [1] was 52.9%; in experiment [2], 59.9%; in experiment [3], -1.58% (active); in experiment [4] it was 21.5%; in experiment [5], 39.6%; in experiment [6] it was 28.5%. Further, the growth in [7] is 32.6%; in [8] it was 94.7%; in experiment [9] it was 7.26% (active); in [10], 9.77% (active).

`N#Cc1c(-c2ccccc2Cl)cc(-c2ccc3ccccc3c2)[nH]c1=O`: the growth is 95.4% in experiment [1]; 41.1% in experiment [2]; 0.758% (active) in [3]; 0.793% (active) in experiment [4]; -0.132% (active) in experiment [5]; 9.07% (active) in experiment [6]. Also, the growth is 25.1% in [7], -29.6% (active) in [8], 56.8% in experiment [9] and 56.1% in experiment [10].

Turning to `O=C1NC(=O)c2c1c1c3cc(Br)ccc3[nH]c1c1oc3ccc(F)cc3c21`, the growth in [1] was -58.3% (active); in experiment [2], 20.7%; in experiment [3], -39.1% (active); in experiment [4], 10.8%; in [5] it was 66.7%; in experiment [6], -72.5% (active). In addition, the growth in experiment [7] is -64.8% (active); in experiment [8] it was -83.1% (active); in [9], 2.94% (active); in experiment [10] it was -5.4% (active).

Take `O=C(NN1C(=O)/C(=C/C=C/c2ccc([N+](=O)[O-])o2)SC1=S)c1ccccc1O`: the growth was -86.9% (active) in experiment [1]; -94.1% (active) in experiment [2]; -98.2% (active) in experiment [3]; -99.5% (active) in experiment [4]; -87.6% (active) in experiment [5]; -100% (active) in experiment [6]. Moreover, the growth in experiment [7] was -100% (active); in experiment [8] it was -61.2% (active); in experiment [9], 5.02% (active); in experiment [10] it was 6.95% (active).

Consider `Cn1cc(-c2nc(N)nnc2-c2c[nH]c3ccc(F)cc23)c2cc(Br)cnc21`, for which the growth was -27.7% (active) in [1]; 26.2% in experiment [2]; 10.4% in [3]; 6.23% (active) in experiment [4]; 26.2% in [5]; 12.2% in experiment [6]. Also, the growth in experiment [7] was -10.9% (active); in experiment [8], -31.2% (active); in experiment [9], 5.12% (active); in experiment [10], -0.149% (active).

Turning to `COc1ccc(/C=N/NC(=O)Cn2nc(Cc3ccc(OC)cc3)c3onc(C)c3c2=O)cc1`, the growth was 78.9% in experiment [1]; 61.5% in experiment [2]; 27.5% in experiment [3]; 44.6% in [4]; 79.4% in experiment [5]; 12.8% in [6]. Also, the growth was -27.2% (active) in experiment [7], 48.1% in experiment [8], 75.5% in experiment [9] and 78.7% in experiment [10].

As to `Cn1cc(-c2cc3nc(-c4cn(C)c5ncc(Br)cc45)cc(N)n3n2)c2cc(Cl)ccc21`, the growth in experiment [1] was -76% (active); in [2], -71.1% (active); in experiment [3], -87.9% (active); in experiment [4] it was -87.8% (active); in experiment [5], -94.9% (active); in experiment [6] it was -100% (active). The growth in [7] is -71.7% (active); in experiment [8], -1.96% (active); in [9], -37.4% (active); in experiment [10], -47.5% (active).

Consider `COc1cc(-c2nc3ccc(C)cc3[nH]2)ccc1OCc1nnc(-c2ccc(Br)cc2)o1`, for which the growth in experiment [1] is 83%; in experiment [2] it was 42.7%; in [3], 36.2%; in [4], 43%; in experiment [5], 33.2%; in experiment [6] it was 55.9%. In addition, the growth is 44.6% in experiment [7], 89.3% in [8], 26.4% in experiment [9] and 25% in experiment [10].

Take `O=c1[nH]c(=O)c2c(-c3cc4ccccc4oc3=O)ccnc2[nH]1`: the growth is 82.6% in experiment [1]; 103% in experiment [2]; 81% in experiment [3]; 71.6% in experiment [4]; 105% in [5]; 53.2% in [6]. Further, the growth in experiment [7] is 48.1%; in experiment [8], 148%; in experiment [9], 101%; in experiment [10] it was 111%.

The values are drawn from PubChem BioAssay (NCI).
